# Laboratory results as given in PubChem BioAssay (EPA / NIEHS).
# Active and inactive are the calls of the source. Rule for the calls: active = hit-call score of the fitted dose curve at least 0.9, where 1 is the maximum; inactive = score below 0.9.
# Assay: CCTE_Mundy_HCI_Cortical_Synap_Neur_Matur_NeuriteCount: CCTE's Synaptogenesis and Neurite Maturation Assay in rat cortical cells for Neurite Count, Mundy Lab (AID 2284222)
# Method: CCTE_Mundy_HCI_Cortical_Synap&Neurite_Matur is a multiplexed, cell-based-readout assay that uses rat primary cortical cells with measurements taken at 288.33 hours after chemical dosing in a microplate: 96-well plate.CCTE_Mundy_HCI_Cortical_Synap_Neur_Matur_NeuriteCount is one of eight components of the CCTE_Mundy_HCI_Cortical_Synap&Neurite_Matur assay. It measures synaptogenesis and neurite maturation related to number of neurites using High Content Imaging of fluorescently labelled markers.[…] Using a type of morphology reporter, loss -of-signal activity can be used to understand developmental effects.
# Cells are plated onto 96 well plates and allowed 2 hr for attachment to the substrate. At days in vitro (DIV) 5, Cytosine Arabinoside (AraC) is added to arrest glial cell growth. Chemicals are dosed and a media change is performed at DIV 7 of differentiation and is continued through DIV 12 when the experiment is terminated. Cells are fixed with […] and Hoechst Dye. Cells are stained using Millipore Mouse anti-MAP2MAB3418 (1:800) and Millipore Rabbit anti-Synaptophysinsc-1750 (1:250) primary antibodies and Alexa Fluor-488 goat anti-mouse and AlexaFluor-546 goat anti-rabbit secondary antibodies to label neuronal cell nuclei, synapses and neurites. A Cellomics ArrayScan VTi HCS Reader is used for automated image acquisition and analysis of neurite outgrowth.
Compound,AC50,outcome
CCCCC(CC)COC(=O)c1ccccc1C(=O)OCC(CC)CCCC (configuration not stated),4.84 µM (active),
CCCCNC(=O)n1c(NC(=O)OC)nc2ccccc21,,inactive
CCOC(=O)CC(SP(=S)(OC)OC)C(=O)OCC (configuration not stated),,inactive
C=CCC1=C(C)[C@@H](OC(=O)[C@@H]2[C@@H](C=C(C)C)C2(C)C)CC1=O,23.7 µM (active),
C=CCC1=C(C)C(OC(=O)C2C(C=C(C)C)C2(C)C)CC1=O (configuration not stated),,inactive
C=CC1(C)OC(=O)N(c2cc(Cl)cc(Cl)c2)C1=O (configuration not stated),,inactive
COC(=O)N(OC)c1ccccc1COc1ccn(-c2ccc(Cl)cc2)n1,0.105 µM (active),
Cc1ccc(-c2c(Cl)nc(C#N)n2S(=O)(=O)N(C)C)cc1,80.2 µM (active),
CCOc1cc(Oc2ccc(C(F)(F)F)cc2Cl)ccc1[N+](=O)[O-],16.6 µM (active),
COP(=S)(OC)Oc1nc(Cl)c(Cl)cc1Cl,27.9 µM (active),
CN(C)C(=S)SSC(=S)N(C)C,0.0585 µM (active),
CC(C)(C)c1ccc(CSc2cnn(C(C)(C)C)c(=O)c2Cl)cc1,0.00118 µM (active),
CO/C=C(/C(=O)OC)c1ccccc1Oc1cc(Oc2ccccc2C#N)ncn1,4.78 µM (active),
CCCCOC(=O)c1ccccc1C(=O)OCCCC,85.8 µM (active),
CNC(=O)ON=CC(C)(C)SC,,inactive
COP(N)(=O)SC (configuration not stated),,inactive
N#Cc1nn(-c2c(Cl)cc(C(F)(F)F)cc2Cl)c(N)c1S(=O)C(F)(F)F (configuration not stated),,inactive
